Activity calls are given as the source filed them. The calls were made as follows: active = hit-call score of the fitted dose curve at least 0.9, where 1 is the maximum; inactive = score below 0.9.
molecular target: Retinoic acid receptor alpha (Homo sapiens) (UniProt P10276); experiment: ATG_DR5_RAR_CIS: Attagene CIS-FACTORIAL HepG2 Assay for human Retinoic Acid Receptor Alpha (RARE), DR5 submotif (AID 2282934); conditions: HepG2 Attagene cis-factorial RARE DR5 reporter, mRNA; actives raise or lower the signal
Sequence (P10276 whole entry, looked up): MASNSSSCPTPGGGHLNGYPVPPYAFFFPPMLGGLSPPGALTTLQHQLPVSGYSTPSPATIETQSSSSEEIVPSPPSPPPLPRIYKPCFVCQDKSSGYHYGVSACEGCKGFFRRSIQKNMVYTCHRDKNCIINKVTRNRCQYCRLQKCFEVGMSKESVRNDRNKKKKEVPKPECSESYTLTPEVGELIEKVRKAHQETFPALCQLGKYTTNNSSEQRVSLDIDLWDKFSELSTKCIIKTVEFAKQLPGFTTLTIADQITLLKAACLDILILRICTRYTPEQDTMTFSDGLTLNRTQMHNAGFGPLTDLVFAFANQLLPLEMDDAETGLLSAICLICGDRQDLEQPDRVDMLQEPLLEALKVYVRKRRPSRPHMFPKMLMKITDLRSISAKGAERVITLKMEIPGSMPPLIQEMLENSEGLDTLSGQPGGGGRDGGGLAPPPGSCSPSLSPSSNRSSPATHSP
In short: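 Transient MRTU transfection of HepG2; 24 h compound treatment; TriZol RNA, oligo(dT) RT, PCR, FAM labelling, capillary electrophoresis. Bidirectional fit vs DMSO. Endogenous TF activity at DR5 RARE.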

Structure (SMILES) | outcome
O=C1CCCCCCCCCCCCCC1 | inactive
CCCC(=O)OC/C=C(\C)CCC=C(C)C | inactive
CCCCCCC(O)CCCCCCCCCCC(=O)OC (centres undefined) | inactive
C/C=C(\C)C(=O)OCC/C=C\CC | inactive
CC/C=C\CC/C=C/C(OCC)OCC | inactive
C=CCOCC(CC)(CO)COCC=C | inactive
CN1CCCC1 | inactive
CCCCCCC1CCC(=O)O1 (centres undefined) | inactive
O=[N+]([O-])c1ccccc1C(F)(F)F | inactive
CCC(=O)OCc1ccc(OC)cc1 | inactive
CCc1cc(C(N)=S)ccn1 | inactive
CCC(C)=NO | inactive
C=C1CC[C@H]2C[C@@H]1C2(C)C | inactive
CCCCCC1CCCC(=O)O1 (centres undefined) | inactive
COC(=O)[C@]1(C)CCC[C@@]2(C)[C@H]1CC=C1C=C(C(C)C)CC[C@@H]12 | inactive
Cc1cc2nc3c(=O)[nH]c(=O)nc-3n(C[C@H](O)[C@H](O)[C@H](O)CO)c2cc1C | inactive
Cc1cc(-n2nc3ccc(Cl)cc3n2)c(O)c(C(C)(C)C)c1 | inactive
O=C(OCc1ccccc1)c1ccccc1 | inactive
CCCCCCC1CCCC(=O)O1 (centres undefined) | inactive
c1ccc(CNc2ncnc3nc[nH]c23)cc1 | inactive
NC(=O)c1ccc(N)cc1 | inactive
CC(=O)Nc1c(I)c(NC(C)=O)c(I)c(C(=O)O)c1I | inactive
CC(C)=CCOC(=O)c1ccccc1 | inactive
Oc1ccc(Oc2ccccc2)cc1 | inactive
CC(=O)CCc1ccccc1 | inactive
CNC[C@H](O)[C@@H](O)[C@H](O)[C@H](O)CO | inactive

molecular target: Transcription factor E2F1 (Homo sapiens) (UniProt Q01094); experiment: ATG_E2F_CIS: Attagene CIS-FACTORIAL HepG2 Assay for human E2F Transcription Factor 1 (AID 2282935); conditions: HepG2 Attagene cis-reporter, E2F reporter RNA transcripts; actives raise or lower the signal
Sequence (Q01094 whole entry, looked up): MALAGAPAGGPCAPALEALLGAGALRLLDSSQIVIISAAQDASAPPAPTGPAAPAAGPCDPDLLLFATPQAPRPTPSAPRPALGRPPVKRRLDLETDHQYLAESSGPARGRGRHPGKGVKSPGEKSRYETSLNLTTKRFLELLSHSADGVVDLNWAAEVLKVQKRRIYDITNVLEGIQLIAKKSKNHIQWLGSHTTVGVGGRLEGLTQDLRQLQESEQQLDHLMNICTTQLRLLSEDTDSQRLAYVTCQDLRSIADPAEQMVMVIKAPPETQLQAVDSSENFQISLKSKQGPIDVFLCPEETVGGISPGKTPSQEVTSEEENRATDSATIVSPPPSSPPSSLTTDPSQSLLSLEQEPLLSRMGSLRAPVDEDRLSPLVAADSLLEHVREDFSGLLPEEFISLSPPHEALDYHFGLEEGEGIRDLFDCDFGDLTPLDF
In short: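 Total RNA from 24 h-treated, reporter-transfected HepG2 cells undergoes DNase I treatment, oligo(dT) reverse transcription, PCR and 6-FAM primer extension before capillary electrophoresis.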

Structure (SMILES) | outcome | AC50
CNC(=C[N+](=O)[O-])NCCSCc1csc(CN(C)C)n1 | inactive | 
O=C1CCCCCCCCCCCCCC1 | inactive | 
CCCC(=O)OC/C=C(\C)CCC=C(C)C | inactive | 
CCCCCCC(O)CCCCCCCCCCC(=O)OC (centres undefined) | inactive | 
COC(=O)c1ccccc1 | inactive | 
O=C(O)/C=C/C(=O)O | inactive | 
O=S(=O)(O)c1cccc2ccccc12 | inactive | 
C/C=C(\C)C(=O)OCC/C=C\CC | inactive | 
CC/C=C\CC/C=C/C(OCC)OCC | inactive | 
C=CCOCC(CC)(CO)COCC=C | inactive | 
CN1CCCC1 | inactive | 
CCO[Si](CCCN)(OCC)OCC | inactive | 
CCCCCCC1CCC(=O)O1 (centres undefined) | inactive | 
O=[N+]([O-])c1ccccc1C(F)(F)F | inactive | 
CCC(=O)OCc1ccc(OC)cc1 | inactive | 
CCc1cc(C(N)=S)ccn1 | inactive | 
CCC(C)=NO | inactive | 
COc1cccc(OC)c1C(=O)O | inactive | 
C=C1CC[C@H]2C[C@@H]1C2(C)C | inactive | 
CCCCCC1CCCC(=O)O1 (centres undefined) | inactive | 

Structure (SMILES) | outcome | AC50
COC(=O)[C@]1(C)CCC[C@@]2(C)[C@H]1CC=C1C=C(C(C)C)CC[C@@H]12 | inactive | 
Cc1cc2nc3c(=O)[nH]c(=O)nc-3n(C[C@H](O)[C@H](O)[C@H](O)CO)c2cc1C | inactive | 
Cc1cc(-n2nc3ccc(Cl)cc3n2)c(O)c(C(C)(C)C)c1 | inactive | 
O=C(OCc1ccccc1)c1ccccc1 | inactive | 
CCCCCCC1CCCC(=O)O1 (centres undefined) | inactive | 
c1ccc(CNc2ncnc3nc[nH]c23)cc1 | inactive | 
NC(=O)c1ccc(N)cc1 | inactive | 
CC(=O)Nc1c(I)c(NC(C)=O)c(I)c(C(=O)O)c1I | inactive | 
CC(C)=CCOC(=O)c1ccccc1 | inactive | 
CC(C)(C)NC(=O)[C@@H]1CN(Cc2cccnc2)CCN1C[C@@H](O)C[C@@H](Cc1ccccc1)C(=O)N[C@H]1c2ccccc2C[C@H]1O | inactive | 
Oc1cccc2ccccc12 | inactive | 
C=CN1CCCCCC1=O | inactive | 
Oc1ccc(Oc2ccccc2)cc1 | inactive | 
CC(=O)CCc1ccccc1 | inactive | 
CNC[C@H](O)[C@@H](O)[C@H](O)[C@H](O)CO | inactive | 
CN(C)c1ccc(C(c2ccccc2)c2ccc(N(C)C)cc2)cc1 | inactive | 
c1ccc2c(c1)Oc1ccccc1S2 | inactive | 
CCCCCC[C@@H](O)C/C=C\CCCCCCCC(=O)O |  | 177 µM (active)
CC[N+](CC)(CC(=O)Nc1c(C)cccc1C)Cc1ccccc1 (tested in a mixture with another compound) | inactive | 

tested on: not listed separately; experiment: ATG_E_Box_CIS: Attagene CIS-FACTORIAL HepG2 Assay for human Enhancer Box (E-box) (AID 2282936); conditions: HepG2 E-box cis-reporter transcription, actives raise or lower the signal
In short: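 DMSO served as negative control and baseline for bidirectional fitting. Human hepatoma HepG2 cells, transiently transfected with cis-reporter constructs, were dosed 24 h; reporter mRNA read by RT-PCR and capillary electrophoresis.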

Structure (SMILES) | outcome | AC50
CNC(=C[N+](=O)[O-])NCCSCc1csc(CN(C)C)n1 | inactive | 
O=C1CCCCCCCCCCCCCC1 | inactive | 
CCCC(=O)OC/C=C(\C)CCC=C(C)C | inactive | 
CCCCCCC(O)CCCCCCCCCCC(=O)OC (centres undefined) | inactive | 
COC(=O)c1ccccc1 | inactive | 
O=C(O)/C=C/C(=O)O | inactive | 
O=S(=O)(O)c1cccc2ccccc12 | inactive | 
C/C=C(\C)C(=O)OCC/C=C\CC | inactive | 
CC/C=C\CC/C=C/C(OCC)OCC | inactive | 
C=CCOCC(CC)(CO)COCC=C | inactive | 
CN1CCCC1 | inactive | 
CCO[Si](CCCN)(OCC)OCC | inactive | 
CCCCCCC1CCC(=O)O1 (centres undefined) | inactive | 
O=[N+]([O-])c1ccccc1C(F)(F)F | inactive | 
CCC(=O)OCc1ccc(OC)cc1 | inactive | 
CCc1cc(C(N)=S)ccn1 | inactive | 
CCC(C)=NO | inactive | 
COc1cccc(OC)c1C(=O)O | inactive | 
C=C1CC[C@H]2C[C@@H]1C2(C)C | inactive | 
CCCCCC1CCCC(=O)O1 (centres undefined) | inactive | 

Structure (SMILES) | outcome | AC50
COC(=O)[C@]1(C)CCC[C@@]2(C)[C@H]1CC=C1C=C(C(C)C)CC[C@@H]12 | inactive | 
Cc1cc2nc3c(=O)[nH]c(=O)nc-3n(C[C@H](O)[C@H](O)[C@H](O)CO)c2cc1C | inactive | 
Cc1cc(-n2nc3ccc(Cl)cc3n2)c(O)c(C(C)(C)C)c1 | inactive | 
O=C(OCc1ccccc1)c1ccccc1 | inactive | 
CCCCCCC1CCCC(=O)O1 (centres undefined) |  | 75.2 µM (active)
c1ccc(CNc2ncnc3nc[nH]c23)cc1 | inactive | 
NC(=O)c1ccc(N)cc1 | inactive | 
CC(=O)Nc1c(I)c(NC(C)=O)c(I)c(C(=O)O)c1I | inactive | 
CC(C)=CCOC(=O)c1ccccc1 | inactive | 
CC(C)(C)NC(=O)[C@@H]1CN(Cc2cccnc2)CCN1C[C@@H](O)C[C@@H](Cc1ccccc1)C(=O)N[C@H]1c2ccccc2C[C@H]1O | inactive | 
Oc1cccc2ccccc12 | inactive | 
C=CN1CCCCCC1=O | inactive | 
Oc1ccc(Oc2ccccc2)cc1 | inactive | 
CC(=O)CCc1ccccc1 | inactive | 
CNC[C@H](O)[C@@H](O)[C@H](O)[C@H](O)CO | inactive | 
CN(C)c1ccc(C(c2ccccc2)c2ccc(N(C)C)cc2)cc1 | inactive | 
c1ccc2c(c1)Oc1ccccc1S2 |  | 57.3 µM (active)
CCCCCC[C@@H](O)C/C=C\CCCCCCCC(=O)O |  | 170 µM (active)
CC[N+](CC)(CC(=O)Nc1c(C)cccc1C)Cc1ccccc1 (tested in a mixture with another compound) | inactive | 
